Holding throughout (format): functional
In test [1] the test system is Plasmodium falciparum. As to the kind of experiment: GSK_TCMDC: Inhibition of Plasmodium falciparum 3D7 in whole red blood cells, using parasite LDH activity as an index of growth. Test compounds present at 2uM.
The test system of test [2] is Plasmodium falciparum. As to the kind of experiment: GSK_TCMDC: Inhibition of Plasmodium falciparum Dd2 in whole red blood cells, using parasite LDH activity as an index of growth. Test compounds present at 2uM.
The next test relates to HepG2. As to the kind of experiment: GSK_TCMDC: Percent inhibition of human HepG2 cell line. Test compounds present at 10uM.

On to `COc1ccc2nccc([C@@H](O)CN3CCC(NCc4ccc5c(c4)NC(=O)C(C)S5)CC3)c2c1.O=C(O)C(=O)O` (stereo partly specified), for which the Inhibition (in general, how much of the control response was suppressed) with Plasmodium falciparum [1] is recorded as 99%; in the test with Plasmodium falciparum [2] it was 72%; in the test with HepG2 it was 7%.
Regarding `Cc1ccc(F)c(OCC2CCN(c3ncc(C(=O)NC4CC4)cc3Cl)CC2)c1`, the Inhibition was found to be 96% in the test on Plasmodium falciparum [1], 95% in the test with Plasmodium falciparum [2] and 9% with HepG2.
As for `CCOC(=O)c1ccc(NC(=O)N[C@@H](Cc2ccc(O)cc2)C(=O)NC2CCN(Cc3ccc4c(c3)OCO4)CC2)cc1.O=C(O)C(F)(F)F`, the Inhibition was determined as 86% in the test on Plasmodium falciparum [1], 24% with Plasmodium falciparum [2] and 0% in the test with HepG2.
As for `O=C(Cc1ccc(NC(=O)c2ccc(O)c(-c3cccc([N+](=O)[O-])c3)c2)cc1)NCCN1CCCCC1`, the values for the Inhibition in the test on Plasmodium falciparum [1], in the test on Plasmodium falciparum [2] and in the test with HepG2 were 89%, 3% and 4%, respectively.
As to `Cc1ccc(NC(=O)c2cccc(CN3CCCN(Cc4cccc(O)c4)CC3)c2)cc1.O=C(O)C(F)(F)F`, the values for the Inhibition in the test with Plasmodium falciparum [1], in the test on Plasmodium falciparum [2] and in the test with HepG2 were 82%, 3% and 22%, respectively.
Consider `COc1ccc(O)cc1Cc1cnc2nc(N)nc(N)c2c1C`, for which the values for the Inhibition with Plasmodium falciparum [1], with Plasmodium falciparum [2] and in the test on HepG2 were 92%, 97% and 67%, respectively.
`COc1cccc(C(=O)OC2=C3CCC(=O)C3(C)CCC2=O)c1` (stereo unspecified): the Inhibition with Plasmodium falciparum [1] was found to be 93%; in the test on Plasmodium falciparum [2] it was 9%; in the test on HepG2, 37%.
For the compound `Cc1noc(C)c1-c1ccc(C(=C2CCCCCC2)c2ccc(O)cc2)cc1`, the results for the Inhibition in the test with Plasmodium falciparum [1], in the test on Plasmodium falciparum [2] and in the test with HepG2 were 100%, 96% and 0%, respectively.
For `Br.C=CCN1Cc2c(O)cccc2C(c2ccc(O)c(O)c2)C1` (stereo unspecified), the Inhibition in the test on Plasmodium falciparum [1] turned out to be 97%; with Plasmodium falciparum [2] it was 6%; in the test with HepG2 it was 0%.
Taken in the same sequence, the figures for `O=C(Nc1cccc(CN2CCN(C(=O)c3cccs3)CC2)c1)c1cccs1.O=C(O)C(F)(F)F` were 95%, 91% and 0%.
Turning to `COc1ccc(CCN(C)CCOc2ccc(NC(=O)c3cc(SC)cc4c(=O)c5ccccc5[nH]c34)cc2)cc1OC`, the Inhibition with Plasmodium falciparum [1] is 87%; in the test on Plasmodium falciparum [2], 44%; in the test with HepG2, 7%.
With `O=C(COc1ccc(Cl)c(Cl)c1)NCCCCCN1CCCN(C(=O)Nc2ccc(Cl)c(Cl)c2)CC1.O=C(O)C(F)(F)F`, the Inhibition in the test on Plasmodium falciparum [1] worked out at 93%; in the test with Plasmodium falciparum [2], 7%; in the test with HepG2 it was 29%.
On to `COc1ccc(NC(=O)Nc2ccc(-c3ccncc3)c(Cl)c2)cc1N1CCN(C)CC1`, for which the Inhibition in the test on Plasmodium falciparum [1] came to 98%; in the test with Plasmodium falciparum [2], 62%; in the test on HepG2 it was 19%.
`O=C(Nc1ccncc1)c1cc(C(=O)Nc2ccncc2)cc([N+](=O)[O-])c1`: the Inhibition with Plasmodium falciparum [1] amounted to 100%; with Plasmodium falciparum [2], 50%; in the test with HepG2 it was 1%.
Turning to `Cc1cc(N[C@@H](Cc2ccccc2)C(=O)NCc2cccc(F)c2)nc(NCCOc2ccccc2)n1.O=C(O)C(F)(F)F`, the Inhibition is reported as 97% in the test with Plasmodium falciparum [1], 7% with Plasmodium falciparum [2] and 0% in the test with HepG2.
For the compound `CN1CCC(NCc2cccc(-c3ccc(S(=O)(=O)NCCc4ccccn4)c(F)c3)c2)CC1.O=C(O)C(F)(F)F`, the Inhibition in the test on Plasmodium falciparum [1] was found to be 98%; in the test on Plasmodium falciparum [2], 26%; in the test with HepG2 it was 11%.
The matching figures for `Cc1cc(-c2nc3cncc(-c4cccc(CN5CCCC5Cc5cccnc5)c4)c3n2C)nn1C.O=C(O)C(F)(F)F` (stereo unspecified): 83%, 73% and 0%.
Consider `O=C(/C=C/c1ccc(Cl)c(Cl)c1)NCCCCN1CCCN(C(=O)Nc2cc(Cl)cc(Cl)c2)CC1`, for which the values for the Inhibition in the test on Plasmodium falciparum [1], with Plasmodium falciparum [2] and with HepG2 were 97%, 1% and 21%, respectively.
Consider `O=C(Nc1ccc(F)c(C(F)(F)F)c1)NC1CCN(CCCCCNC(=O)C2CC2c2ccc(Cl)c(Cl)c2)CC1` (stereo unspecified), for which the results for the Inhibition in the test with Plasmodium falciparum [1], in the test on Plasmodium falciparum [2] and with HepG2 were 100%, 16% and 96%, respectively.
`O=C(O)C(F)(F)F.O=[N+]([O-])c1cccc(CNC2CCN(Cc3ccc(Cl)c(Cl)c3)CC2)c1`: the results for the Inhibition in the test with Plasmodium falciparum [1], in the test on Plasmodium falciparum [2] and in the test on HepG2 were 100%, 71% and 5%, respectively.
As for `Cc1cc(NCCC(=O)NCCOc2ccccc2)nc(NCCOc2ccccc2)n1.O=C(O)C(F)(F)F`, the values for the Inhibition with Plasmodium falciparum [1], in the test with Plasmodium falciparum [2] and in the test on HepG2 were 92%, 20% and 8%, respectively.
As for `COc1cc2ccccc2cc1OCCCN1CCN(CC(c2ccc(F)cc2)N2CCN(C(C)C)CC2)CC1.Cl` (stereo unspecified), the results for the Inhibition in the test on Plasmodium falciparum [1], in the test with Plasmodium falciparum [2] and in the test with HepG2 were 100%, 92% and 72%, respectively.
Taken in the same sequence, the figures for `Cl.c1ccc(Cn2nnnc2-c2cccc(Nc3ccnc4cc(-c5nccs5)ccc34)c2)cc1` were 87%, 46% and 51%.
Consider `Cl.Oc1ccc2ccccc2c1CNCCC1CCCCC1`, for which the Inhibition in the test with Plasmodium falciparum [1] is reported as 99%; in the test with Plasmodium falciparum [2], 99%; in the test with HepG2, 16%.
In the case of `Cc1ccc(CON2C(N)=NC(N)=NC23CCCCC3)c2ccccc12.Cl`, the Inhibition in the test with Plasmodium falciparum [1] came out at 98%; with Plasmodium falciparum [2] it was 56%; with HepG2 it was 57%.
On to `CC1Cc2ccccc2N1S(=O)(=O)c1cc(OCC(F)(F)F)ccc1OCC(F)(F)F` (stereo unspecified), for which the figures for the Inhibition in the test with Plasmodium falciparum [1], in the test with Plasmodium falciparum [2] and with HepG2 were 96%, 95% and 10%, respectively.
Take `CC(=O)N/N=C/[C@H](CCc1ccccc1)NC(=O)[C@H](CC(C)C)NC(=O)c1ccc(OCCN2CCOCC2)cc1`: the Inhibition in the test with Plasmodium falciparum [1] was found to be 96%; in the test with Plasmodium falciparum [2], 87%; in the test on HepG2, 4%.
